Source: PubChem BioAssay AID485313 (National Center for Advancing Translational Sciences (NCATS), 2010)
Out of some 320,000 compounds screened, about 7,600 (2.4%) were called active. Not shown: some 3% with an inconclusive outcome. Calls follow the shape of the dose curve; as a rule, active = well fitted activation curve with a large enough effect; inconclusive = small, poorly fitted or top-dose-only effect; inactive = no such curve, though single readings can be large or run the other way. What follows is part of a selection rich in actives, with near analogues and random picks from the rest.

Assay: qHTS Assay for NPC1 Promoter Activators; also: nearly all actives have a fitted effect of over 60% in size; as to activation: % of control where 0% means no effect
Conditions: Huh7 NPC1 promoter luciferase reporter, 24 h; series mostly up to 9.22 µM; activation: at the top concentration
Excerpt: NIH Chemical Genomics Center [NCGC] NIH Molecular Libraries Probe Production centers Network [MLPCN] MLPCN Grant: MH089375-01A1 Assay Submitter (PI): Yiannis A. Ioannou NCGC Assay Overview: Niemann Pick Type C (NPC) is a rare neurodegenerative lipidosis that is characterized by lipid storage in the endosomal/lysosomal system. Treatment modalities for this devastating disease are currently non-existent due to the severe obstacles associated with accessing the central nervous system with proteins or genes. The majority of mutations causing NPC disease are missense mutations that are distributed throughout the length of the NPC1 protein, with the most prevalent being the I1061T allele. Although NPC1 mutant proteins may be functional, they are typically trapped in the ER due to misfolding. […] We have developed and optimized a cell based luciferase reporter assay in 1536 well format for the identification of up-regulators of the mutant NPC1 promoter.
The NPC1 promoter is cloned in front of the luciferase reporter gene, therefore NPC promoter activation results in luciferase expression. Frozen stock of the NPC1 promoter transfected Huh7 cells were obtained from the laboratory of Dr. Yiannis Ioannou (The Mount Sinai School of Medicine, New York, NY). Cells were propagated and maintained at NCGC in medium containing RPMI-1640 supplemented with 10% FBS, 2mM L-glutamine, and 50ug/ml penicillin/streptomycin. Cells were harvested in and plated for assays in OP-MEM I reduced-serum medium supplemented with 10% FBS. The Amplite luciferase reporter gene assay kit was purchased from ABD Bioquest and prepared/stored according to manufacturers recommendations. qHTS Assay Setup: 1.#Dispensed 5ul of Huh7 cells stably expressing NPC1-luciferase at a density of 1500 cells per well 1536-well plates. 2.#Incubate cells at 37C, 5% CO2, and 95% humidity for 2 hours. 3.#Transferred 23nl per well of compound in DMSO solution. 4.#Incubated at 37C, 5% CO2, and 95% humidity for 24 hours. 5.#Dispensed 3ul per well of Amplite reagent(ABD Bioquest) per well. 6.#Incubate at ambient for 10 minutes. 7.#Read using the luminescence protocol on the ViewLux plate reader (Perkin Elmer).
Potency is read from the fitted curve at half-maximal effect.

activation, inactive:
Cc1nc2cc(NC(=O)NCc3ccccc3)ccc2o1 25.1%
Nn1c(SCC(=O)Nc2nccs2)nnc1-c1ccco1 -4.18%
Nc1ccn(C2CC(O)C(CO)O2)c(=O)n1 (stereo not drawn) -1.6%
CC(C)CC(=O)NC(=S)NCc1ccccc1 -1.14%
O=C(O)c1ccccc1N=N/C(=N/Nc1cc(S(=O)(=O)O)ccc1O)c1ccccc1 10.8%
O=C(Nc1cccc(-c2nc3ncccc3o2)c1)c1ccco1 -2.98%
CCOc1ccc(NC(=O)N(CCC(C)C)C(C)c2ccco2)cc1 (stereo not drawn) -0.897%
Cc1nc2ccc(NC(=O)C(F)(F)F)cc2o1 0.865%
CCn1ccnc1CN(C)C(=O)c1cc(COc2ccc(-n3cncn3)cc2)on1 3.54%
CCOC(=O)C1=C(COC(=O)[C@H](C)NS(=O)(=O)c2ccccc2F)NC(=O)NC1C (stereo partly drawn) -0.719%
O=C(COC(=O)c1ccc2ncsc2c1)Nc1ccc(Cl)cc1 1.42% [at 1.84 µM]
COc1ccc(C(=O)NCC2CCCCC2)cc1S(=O)(=O)N1CCCC1 -5.34%
O=C1c2ccccc2C(=O)N1Cc1cc(-c2ccccc2Cl)no1 -3.22%
COc1ccc(C(=O)NCc2ccc(Cl)cc2)cc1S(=O)(=O)N1CCCC1 2.43%
Cc1ccccc1NC(=O)Cc1nc(COC(=O)c2cccnc2Cl)cs1 -1.43%
O=C(OCc1cc(=O)n2ccsc2n1)C1(c2ccc(Cl)cc2)CC1 1.14%
CCC(C)NC(=O)c1ccc(NC(=O)CC2SC(N3CCCCC3)=NC2=O)cc1 (stereo not drawn) -7.63%
COc1ccc(CNC(=O)CN2C(=O)NC3(CCCc4sccc43)C2=O)cc1 (stereo not drawn) -0.775%
CCOCCn1[nH]c2ccccc2c1=O 8.92%
Cc1cc(NC(=O)CSc2nnnn2-c2ccc(F)cc2)no1 -7.22%
CCn1nc(C(=O)OCC(=O)N2c3ccccc3CC2C)c2ccccc2c1=O (stereo not drawn) -6.18%
O=C(NC1=NCCS1)[C@H](Cc1ccccc1)N1C(=O)c2ccccc2C1=O 1.18%
COc1ccc2nc(NC3=NCN(CC4CCCO4)CN3)nc(C)c2c1 (stereo not drawn) 0.784%
O=C(Nc1ccc(C(F)(F)F)cc1)c1cccc(-n2cnnn2)c1 -7.93%
O=C(Nc1ccccc1N1CCN(c2ccccc2)CC1)c1cccc(F)c1 -1.86%
N#CC(=C1SC=CS1)c1nc(-c2ccccc2)cs1 18.5%
O=C1C=C(c2cccc(Br)c2)C[C@@H](c2ccc(F)cc2)C1 -2.81%
CCN(CC)CCCNC(=S)N(CCO)Cc1cc2cc3c(cc2[nH]c1=O)OCO3 -0.386%
CCn1c2ccc(F)cc2c2nnc(SCCN3CCOCC3)nc21 -1.8%
CCOC(=O)c1sc(NC(=O)COc2ncnc3ccccc23)c(C(=O)OCC)c1C 0.322%
CCOC(=O)Cc1csc(SCC(=O)Nc2ccc(C)cc2F)n1 -5.48%
CCN(C(=O)COC(=O)Cc1c(F)cccc1Cl)c1c(N)n(Cc2ccccc2)c(=O)[nH]c1=O -0.302%
Cc1ccc(C(=O)N/C(=C/c2cccs2)C(=O)NCC2CCCO2)cc1 (stereo not drawn) -0.594%
COc1ccc(C2Nc3ccccc3C(=O)N2Cc2ccccc2)cc1Cn1nnc2ccccc21 (stereo not drawn) -2.11%
CC1(C)CC(=O)C=C(c2ccc3ncccc3c2)C1 -0.503%
CC(NC(=O)COC(=O)c1ccc2c(c1)OCO2)c1ccccc1 (stereo not drawn) -0.608%
CCOCCc1nn2c(=O)cc(CSCC(=O)Nc3cccc(C)c3C)nc2s1 -1.6%
CCCn1c(N)c(N(CCOC)C(=O)C2CCCC2)c(=O)[nH]c1=O -2.43%
Cc1ccc(NC(=O)CCCNC(=O)c2ccc(Cl)cc2)cc1S(=O)(=O)N1CCCCC1 -1.66%
Cc1ccc(C(=O)/C=C/Nc2ccc(S(=O)(=O)Nc3onc(C)c3C)cc2)cc1 5.8%
COc1ccc(C[C@H](C(=O)O)N2C(=O)c3ccc(C(=O)O)cc3C2=O)cc1 1.34%
COc1ccccc1/C=C/C(=O)OCC(=O)NC1CCCCCC1 -2.47%
CCOc1ccc(C(C)NC(=O)CN2C(=O)NC3(CCCCC3)C2=O)cc1OCC (stereo not drawn) -3.59%
CCC(=O)Nc1ccc(C(=O)Nc2cc(C)on2)cc1 11.6%
Cc1cccc(C)c1OCCN1CCOCC1 -0.225%
O=C(CN1CCN(S(=O)(=O)/C=C/c2ccccc2)CC1)Nc1ccc(N2CCOCC2)cc1 -4.53%
Clc1ccc(-c2ncc3ccccn23)c(Cl)c1 -8.18%
O=C(/C=C\c1ccc2c(c1)OCO2)NC1(C(=O)Nc2ccc3c(c2)OCCO3)CCCCC1 0.617%
CCc1ccc(NC(=O)Cn2nnc(C(=O)NCc3ccc4c(c3)OCO4)c2N)cc1 0.519%
Cc1ccccc1NC(=O)C1CCN(C(=O)NC2CCCCC2)CC1 -1.28%
S=C(NNC(=S)NC1CC2CCC1C2)NC1CC2C=CC1C2 (stereo not drawn) -0.848%
O=C(OCC(=O)N1CCc2ccccc21)c1ccc([N+](=O)[O-])cc1 0.374%
Cc1ccc(F)cc1NC(=O)CSCc1c(C)noc1C -4.22%
CN(Cc1nc2ccccc2s1)C(=O)c1ccc(F)cc1 6.01%
C=CCN1C(=O)c2ccc(C(=O)N3CCC(C(=O)OCC)CC3)cc2C1=O -3.88%
CCOC(=O)C1CCN(C(=O)c2cccc(S(=O)(=O)N(CC)c3ccccc3)c2)CC1 -2.25%
CCCC(=O)N(CCN1CCOCC1)c1nc2ccc(OCC)cc2s1 -1.67%
Cc1ccc(NC(=O)COC(=O)CN2CCCCCC2=O)c(C)c1 -4.74%
CN(C)CCCN(C(=O)c1ccc(S(=O)(=O)N2CCCCCC2)cc1)c1nc2ccc(Br)cc2s1 -4.3%
O=C(CCNC(=O)c1ccc([N+](=O)[O-])cc1)NC1CCCCC1 -0.237%
Cc1ccccc1NC(=S)NNC(=O)c1cccc(Br)c1 6.78%
COc1ccc([C@H]2CC(=O)C=C(c3ccc(CO)cc3)C2)cc1 0.356%
CC(C(=O)NC1CCCC1)N1CCN(S(=O)(=O)c2ccccc2Cl)CC1 (stereo not drawn) -3.61%
COc1ccc(N(Cc2ccccc2)S(=O)(=O)c2cccc(C(=O)O)c2)cc1 0.572%
CCNC(=O)N1CCN(S(=O)(=O)c2ccc3c(c2)OCCCO3)CC1 5.22%
Cc1cccc(NC(=O)CSCC(=O)Nc2nnc(C3CC3)s2)c1 -1.19%
CCOc1ccc(NS(=O)(=O)c2ccc(Cl)c(C(=O)N(C)Cc3cccnc3)c2)cc1 -3.44%
CC(=O)NC(c1cccs1)c1cc(Br)c2cccnc2c1O (stereo not drawn) -34.6%
Cc1nn(Cc2ccccc2)c(C)c1C(=O)N1CCN(CC(=O)Nc2ccccc2Cl)CC1 0.571%
Cc1cccc(NC(=O)Nc2ccc(OCc3ccccc3)cc2)n1 1.29%
Cc1ccc(-c2csc(-c3cc(C)on3)n2)cc1 24%
CC(NC(=O)Nc1cccc([N+](=O)[O-])c1)c1ccc2c(c1)OCO2 (stereo not drawn) -3.91%
Cc1ccc(NC(=O)c2cccs2)cc1S(=O)(=O)N(C)C 1.03%
C=C(C)CNc1cc(S(=O)(=O)N2CCOCC2)ccc1Oc1ccccc1 1.3%
Cc1ccc(OCCCC(=O)Nc2ccc3c(c2)OCCO3)cc1 -3.68%
O=C(CNC(=O)c1cccs1)N/N=C/c1cccc(Br)c1 6.34%
CCN(CC)c1ccc(/C=N/NC(=O)CNC(=O)c2cccs2)cc1 14.9%
CC(=O)c1ccc(OC(=O)N2CCOCC2)cc1 14%
CC(C)CN(C(=O)CSc1nncn1C)C1CCS(=O)(=O)C1 (stereo not drawn) 0.274%
COc1ccc(-c2cc(C(=O)NCCCN3CCOCC3)no2)cc1 1.31%
Cc1c(NC(=O)c2cc(-c3ccc(Br)cc3)on2)c(=O)n(-c2ccccc2)n1C 2.15%
COc1ccc(CCC(=O)N2CCN(S(=O)(=O)c3ccc(OC)cc3)CC2)cc1 0.281%
Cc1cc(NC(=O)COc2ccc([N+](=O)[O-])cc2)no1 -0.975%

Potency, active:
Cc1ccc(-n2c(C)cc(/C=C(\C#N)C(=O)NCC3CCCO3)c2C)cc1 (stereo not drawn) 3160 nM
CCCCSc1nnc(-c2ccc(C)cc2)o1 794 nM
N/C(=N\OC(=O)c1ccc([N+](=O)[O-])cc1)c1ccccn1 355 nM
Cn1c(NC(=O)c2ccccc2)nc2ccccc21 2820 nM
CC(=O)Nc1ccc(-c2nc3ccccc3o2)cc1 1120 nM
COc1ccc(N=C(C)c2sc3ccccc3c2O)cc1 708 nM
Cc1noc(C)c1/C=N/Nc1ccc2ccccc2n1 2820 nM
Cc1cccc(-n2cnc(C(=O)Nc3cccnc3)c2)n1 2820 nM
CCOc1cccc(/C=C/c2ccc3ccccc3n2)c1OC(C)=O 631 nM
COc1ccc(C(=O)/C=C/Nc2ccccn2)cc1 100 nM
O=C(Nc1nnc(-c2ccccc2F)s1)c1ccccc1F 1580 nM
COc1ccc2nc(SCc3ccccc3)nc(C)c2c1 3160 nM
COc1ccc(-c2nc(-c3ccccc3)no2)c(OC)c1 3550 nM
Cc1ccnc(NC(=O)c2ccc(NC(=O)c3ccco3)cc2)c1 3980 nM
Cc1cccc(-c2noc(-c3ccc(F)cc3)n2)c1 100 nM
Cc1c(N=Nc2ccc(N(C)C)cc2)c(=O)n(-c2ccccc2)n1C 3550 nM
O=C(c1cnn(-c2ccc(Cl)cc2)c1)c1ccccc1O 3550 nM
CSc1ccccc1OCc1cc(C(=O)N2C[C@H]3CC[C@H]2C3)no1 2820 nM
COc1ccc(-c2cn3ccsc3n2)cc1 1580 nM
CCCCOC(=O)c1[nH]c(C)c(C(=O)OC)c1C 2820 nM
